The values below come from PubChem BioAssay (NCI).

The panel holds about 83,000 compounds, 20% with a hit somewhere; the sample as a whole holds those more often.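 Percent growth is the endpoint: 0 to 100 indicates growth inhibition (40 means 60% inhibition), 0 means no net growth, and negative values indicate cell death.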 Unmarked numbers belong to inactive results. Calls of active or inactive are those of the source. The calls were made as follows: active = growth percent below 10; inactive = the rest.

Among the test systems are HCT-15 colon; HT29 colon; SNB-75 CNS; SNB-19 CNS; U251 CNS; PC-3 prostate; SK-MEL-5 melanoma; UACC-62 melanoma; LOX IMVI melanoma; SK-MEL-28 melanoma.
Holding throughout (assay): NCI-60 one-dose screen, 48 h (100 = growth as untreated, 0 = no growth, -100 = all killed)
Holding throughout (details): 10 µM unless noted

For the molecule `Cc1ccc(C(=O)Nc2ccc(CN3CCN(C)CC3)c(C(F)(F)F)c2)cc1C#Cc1cnc(N)c2ccccc12`, the growth with HCT-15 colon is -69.2% (active); in the assay on HT29 colon, -12.8% (active); with SNB-75 CNS, -70.4% (active); in the assay on SNB-19 CNS, -66.1% (active); with U251 CNS it was -70.5% (active); in the assay with PC-3 prostate, 3.18% (active). Moreover, the growth in the assay on SK-MEL-5 melanoma was -85.4% (active); in the assay on UACC-62 melanoma, 4.11% (active); with LOX IMVI melanoma, -94.5% (active); with SK-MEL-28 melanoma, -86% (active).

For the molecule `CC(C)n1nc(-c2ccc3oc(N)nc3c2)c2c(N)ncnc21`, the growth was 0.972% (active) in the assay with HCT-15 colon; 4.07% (active) in the assay with HT29 colon; -51.4% (active) in the assay with SNB-75 CNS; 0.364% (active) in the assay on SNB-19 CNS; 1.15% (active) in the assay on U251 CNS; 0.237% (active) with PC-3 prostate. Further, the growth was -40.3% (active) in the assay with SK-MEL-5 melanoma, -45% (active) in the assay on UACC-62 melanoma, -16.4% (active) with LOX IMVI melanoma and -24% (active) in the assay with SK-MEL-28 melanoma.

Regarding `COc1nc2ccccc2cc1/C=C1/C=C(c2ccccc2)NC1=O`, the growth with HCT-15 colon is 30.3%; with HT29 colon, 10%; in the assay with SNB-75 CNS, 28.8%; with SNB-19 CNS, 43.4%; with U251 CNS, 31%; in the assay on PC-3 prostate, 55.1%. For the same molecule, the growth with SK-MEL-5 melanoma is 39.4%; with UACC-62 melanoma it was 32.1%; in the assay with LOX IMVI melanoma, 38.8%; in the assay on SK-MEL-28 melanoma, 58.9%.

On to `O=S(=O)(Nc1ccc(Br)cc1)c1ccc(-c2cnc(C3CC3)o2)cc1`, for which the growth was 20.8% in the assay with HCT-15 colon; 13.9% with HT29 colon; -6.53% (active) in the assay on SNB-75 CNS; 35.3% in the assay with SNB-19 CNS; 24.9% with U251 CNS; 29.2% with PC-3 prostate. Besides, the growth in the assay with SK-MEL-5 melanoma is 19.2%; in the assay with UACC-62 melanoma it was 23.6%; in the assay with LOX IMVI melanoma, 45.9%; with SK-MEL-28 melanoma it was 53.5%.

In the case of `O=C(Nc1ccccc1CNc1nc(Nc2ccc(OCCN3CCCC3)cc2)ncc1Cl)NC1CCCCC1`, the growth in the assay with HCT-15 colon is 60.7%; with HT29 colon, 9.11% (active); in the assay with SNB-75 CNS it was 96.5%; with SNB-19 CNS it was 91.6%; with U251 CNS, 70.4%; with PC-3 prostate, 84%. For the same molecule, the growth was 64.6% with SK-MEL-5 melanoma, 97.3% in the assay with UACC-62 melanoma, 84.7% in the assay with LOX IMVI melanoma and 79.8% with SK-MEL-28 melanoma.

For `C=C(c1ccc(OC)c(/C=C/C(=O)c2cc(OC)c(OC)c(OC)c2)c1)c1cc(OC)c(OC)c(OC)c1`, the growth with HCT-15 colon was -21.6% (active); with HT29 colon it was 0.495% (active); in the assay with SNB-75 CNS, 49.8%; with SNB-19 CNS, -3.73% (active); in the assay with U251 CNS it was -49.3% (active); in the assay with PC-3 prostate, 31.5%. The growth with SK-MEL-5 melanoma was -69.3% (active); with UACC-62 melanoma, -70% (active); with LOX IMVI melanoma, -87.3% (active); in the assay on SK-MEL-28 melanoma it was -77.3% (active).

Regarding `O=C1/C(=C/c2ccccc2)COc2ccc(O)cc21`, the growth is 57.1% with HCT-15 colon; 62.7% with HT29 colon; 99.7% in the assay on SNB-75 CNS; 93.6% in the assay with SNB-19 CNS; 55.1% in the assay on U251 CNS; 84.2% in the assay with PC-3 prostate. Moreover, the growth in the assay on SK-MEL-5 melanoma was 97.3%; in the assay on UACC-62 melanoma it was 86.6%; with LOX IMVI melanoma it was 89.8%; with SK-MEL-28 melanoma it was 103%.

As to `N/C(=N\c1nc2ccccc2s1)NC(=O)Nc1ccccc1`, the growth in the assay with HCT-15 colon is 23.4%; in the assay with HT29 colon, 14.3%; in the assay with SNB-75 CNS it was 31.4%; in the assay with SNB-19 CNS, 32.1%; in the assay with U251 CNS, 21%; in the assay on PC-3 prostate, 57.1%. The growth with SK-MEL-5 melanoma is 32.5%; in the assay with UACC-62 melanoma, 21%; with LOX IMVI melanoma it was 34.7%; in the assay on SK-MEL-28 melanoma it was 72.3%.

Take `C=C1CC[C@@H]2[C@](C)(COC(C)=O)[C@H](OC(C)=O)CC[C@@]2(C)[C@@H]1CC(Nc1ccc(S(=O)(=O)Nc2nccc(C)n2)cc1)C1=CCOC1=O` (stereo not given in full): the growth is -42% (active) with HCT-15 colon; -28.2% (active) in the assay on HT29 colon; 9.66% (active) in the assay with SNB-75 CNS; 53.6% with SNB-19 CNS; 14.6% with U251 CNS; 41.5% in the assay on PC-3 prostate. Moreover, the growth with SK-MEL-5 melanoma is 45%; with UACC-62 melanoma it was 24.2%; in the assay with LOX IMVI melanoma, -72.9% (active); with SK-MEL-28 melanoma, -7.05% (active).

Turning to `CN(C)c1ccc(Cc2cc(-c3ccccc3)nn(C/C(=N/O)c3ccccc3)c2=O)cc1`, the growth with HCT-15 colon is 50.1%; with HT29 colon it was 32.9%; in the assay with SNB-75 CNS, 72.9%; with SNB-19 CNS, 64.4%; in the assay on U251 CNS, 44.3%; in the assay on PC-3 prostate it was 30.9%. Further, the growth is 55.8% in the assay on SK-MEL-5 melanoma, 39.3% with UACC-62 melanoma, 53% in the assay with LOX IMVI melanoma and 72% with SK-MEL-28 melanoma.

In the case of `COCCn1cc(-c2nc(-c3cc4cccnc4n3C)cs2)c2cc(OC)ccc21`, the growth in the assay on HCT-15 colon was 32.1%; in the assay with HT29 colon, 48.2%; in the assay with SNB-75 CNS, 47.7%; with SNB-19 CNS, 87.4%; with U251 CNS it was 59%; with PC-3 prostate, 16.1%. Also, the growth in the assay with SK-MEL-5 melanoma is 26.7%; in the assay with UACC-62 melanoma, 61.7%; with LOX IMVI melanoma, 38.2%; with SK-MEL-28 melanoma it was 88.3%.
